Assay results: PubChem BioAssay

Experiment: small-molecule microarray binders of probe aShh, primary screen, biochemical, biotinylated probe, 635/667 nm fluorescence (AID 1114);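 also: probe is biotin-labelled aShh protein from a stem cell growth factor screen; measures binding of labelled protein to compounds printed on the slide; score merges feature fluorescence at 667 nm with signal-to-noise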
Conditions: higher = more signal
For CCCCC(CC)C(O)C1C=CC2C(=O)NC(=O)C2N1Nc1ccccn1 (stereo not given), the composite z-score was -0.119.
Work on CC(C)C[C@@H]1NC(=O)[C@@H]2C[C@H](C(=O)NCCCC[N+](C)(C)C)[C@H](c3cccc(OCCO)c3)N2C1=O yielded a composite z-score of 0.151.
COCCOC(=O)N1C(=O)[C@@]2(c3ccccc31)[C@H](c1ccccc1OCCO)N1[C@H](c3ccccc3)[C@H](c3ccccc3)OC(=O)[C@H]1[C@@H]2C(=O)N1CCc2cc(OC)c(OC)cc2C1 showed a composite z-score of 0.399.
With CN1C(=O)C2C=CC(C(O)COCc3ccccc3)N(Nc3ccccc3)C2C1=O (stereo not given) the composite z-score was -0.0793.
Molecule [N-]=[N+]=NCc1ccccc1[C@H]1OC(c2ccc(OCCCO)cc2)=N[C@@]1(Cc1ccccc1N=[N+]=[N-])C(=O)NCCN1CCOCC1 has a composite z-score of 0.432.
C[N+](C)(C)CCCCNC(=O)[C@H]1C[C@H]2C(=O)NCC(=O)N2[C@H]1c1ccc(O)cc1 gave a composite z-score of -0.291.
For Cc1ccc(F)cc1S(=O)(=O)N[C@@H]1CCN(C(=O)c2ccc(OC(C)C)cc2)C1, the composite z-score was 0.0121.
COCCOC(=O)N1C(=O)[C@@]2(c3ccccc31)[C@H](c1ccc(OCCO)cc1)N1[C@H](c3ccccc3)[C@H](c3ccccc3)OC(=O)[C@H]1[C@@H]2C(=O)NC[C@H](O)c1ccccc1 gave a composite z-score of -0.141.
For CCCCC=C[C@@H](NC(=O)CCc1ccccc1)c1ccccc1, the composite z-score was 1.11.
COc1ccc([Si](C)(C)[C@@H]2[C@@H](CCO)O[C@]3(C(=O)N(Cc4ccc(N5C(=O)c6ccccc6Oc6ccccc65)cc4)c4ccccc43)[C@H]2C)cc1 gave a composite z-score of -0.138.
Work on CC[C@@H]1[C@@H]2C3C(=O)N(CC)C(=O)C3CC(=O)[C@@H]2[C@H](c2ccc(C)cc2)N1S(=O)(=O)c1ccc(C)cc1 (stereo not given in full) yielded a composite z-score of 0.232.
In the case of COCCOC(=O)N1C(=O)[C@@]2(c3cc(C#CC4(O)CCCCCC4)ccc31)[C@H](C(=O)N1CCc3cc(OC)c(OC)cc3C1)[C@H]1C(=O)O[C@H](c3ccccc3)[C@H](c3ccccc3)N1[C@@H]2c1ccccc1OCCO, the composite z-score is reported as 0.261.
With COc1ccc(C#Cc2ccc3c(c2)[C@]2(C(=O)N3)[C@H](C(=O)O)[C@H]3C(=O)O[C@H](c4ccccc4)[C@H](c4ccccc4)N3[C@@H]2c2ccc(OCCO)cc2)cc1 the composite z-score was 0.0492.
COc1ccc(C#Cc2ccc3c(c2)[C@]2(C(=O)N3)[C@H](c3ccc(OCCO)cc3)N3[C@H](c4ccccc4)[C@H](c4ccccc4)OC(=O)[C@H]3[C@@H]2C(=O)N2CCN(c3ncccn3)CC2)cc1 gave a composite z-score of -0.262.
[N-]=[N+]=NCc1ccccc1[C@H]1OC(c2ccc(OCCCO)cc2)=N[C@@]1(Cc1ccccc1N=[N+]=[N-])C(=O)N1CCCCC1 showed a composite z-score of -0.157.
Molecule CCCC=C(CCC)[C@@H](NS(=O)(=O)c1ccccc1)c1ccc(C(F)(F)F)cc1 has a composite z-score of 0.432.
Molecule COc1cc2c(cc1OC)CN(C(=O)[C@@H]1[C@H]3C(=O)O[C@H](c4ccccc4)[C@H](c4ccccc4)N3[C@H](c3ccc(O)cc3)[C@@]13C(=O)Nc1ccc(C#CCNC(N)=O)cc13)CC2 has a composite z-score of 0.0062.
COc1ccc([Si](C)(C)[C@@H]2[C@@H](CCO)O[C@]3(C(=O)N(Cc4cccc(N5C(=O)COc6ccccc65)c4)c4ccccc43)[C@H]2C)cc1 showed a composite z-score of 0.0048.
Molecule C=CC[C@@]1(C(=O)NCCN2CCOCC2)N=C(c2ccc(OCCCO)cc2)O[C@@H]1c1ccccc1 has a composite z-score of -0.0093.
O=C1c2ccccc2[C@](Cc2ccccc2I)(C(=O)NCC(F)(F)F)[C@H](c2ccc(CO)cc2)N1Cc1ccccc1 showed a composite z-score of 0.0048.
In the case of COc1ccc(C(=O)Nc2ccc3c(c2)[C@]2(O[C@@H](CCO)[C@H]([Si](C)(C)c4ccc(OC)cc4)[C@H]2C)C(=O)N3Cc2ccccc2)cc1, the composite z-score is reported as 0.0062.
In the case of COC(=O)[C@@]1(Cc2ccc(OC)cc2)[C@H]2c3cc(C(=O)N(C)C)n(CCF)c3C[C@H]2CN1C(=O)c1ccccc1, the composite z-score is reported as 0.675.
Work on COC(=O)c1c(CC[C@@H](CO)NC(=O)N[C@@H](C)Cn2cc(C3(O)CCCC3)nn2)oc(C(C)=O)c1C(=O)OC yielded a composite z-score of -0.0709.
With CC1=C2[C@@H](CCc3ccccc3)OB(O)C[C@@H]2[C@@H]2C(=O)C=CC(=O)[C@@H]2C1 the composite z-score was -0.214.
In the case of CCCNC(=O)[C@@]1(Sc2ccc(C)cc2)CC(=O)N(Cc2ccccc2)[C@@H]1c1ccc(CO)cc1I, the composite z-score is reported as -0.1.
In the case of CC(C)C(CO)N1C(=O)[C@@H]2[C@H]3C(=O)OCC=C[C@H]3OC23C=CCN(Cn2nnc4ccccc42)C(=O)[C@@H]13 (stereo not given in full), the composite z-score is reported as 0.35.
O=[N+]([O-])c1ccc(C[n+]2ccc(-c3ccc(CO)cc3)cc2)o1 gave a composite z-score of 0.172.
COc1cc(C(O)C2C=CC3C(=O)N(C)C(=O)C3N2NC(=O)OC(C)(C)C)cc(OC)c1OC (stereo not given) gave a composite z-score of 0.848.
COc1ccc([Si](C)(C)[C@@H]2[C@@H](CC(=O)N(CCO)Cc3ccccc3)O[C@]3(C(=O)N(C)c4c(Br)cc(C)cc43)[C@H]2C)cc1 gave a composite z-score of -0.399.
For COC(=O)[C@@]1(Cc2ccccc2)[C@H]2c3cc(C(=O)N(C)C)n(Cc4ccccn4)c3C[C@H]2CN1C(=O)c1ccccc1, the composite z-score was -0.0849.
O=C1NC(=O)C2C1C=CC(C(O)CCc1ccccc1)N2Nc1ccccn1 (stereo not given) gave a composite z-score of -0.262.
In the case of CCOC(=O)C1=CCC(c2cccc(Cl)c2)O1 (stereo not given), the composite z-score is reported as 0.0796.
C=C(COC)C(=O)CC[C@H](OC(=O)c1ccccc1-c1ccccc1C(=O)O)c1ccc(CO)o1 showed a composite z-score of -0.0553.
In the case of N#Cc1ccc(NN2C(C(O)c3ccco3)C=CC3C(=O)N(c4ccccc4)C(=O)C32)cc1 (stereo not given), the composite z-score is reported as -0.0035.
COC(=O)C(CC#Cc1ccc2c(c1)[C@]1(C(=O)N2)[C@H](C(=O)N2CCc3cc(OC)c(OC)cc3C2)[C@H]2C(=O)O[C@H](c3ccccc3)[C@H](c3ccccc3)N2[C@@H]1c1ccc(OCCO)cc1)C(=O)OC showed a composite z-score of -0.159.
